Data from PubChem BioAssay AID2391 (Southern Research Specialized Biocontainment Screening …, 2010).
About 410 (0.13%) of roughly 310,000 compounds were called active. Not shown: some 2% with an inconclusive outcome. These entries were drawn from the full list. Measured potencies and affinities stand elsewhere. Values without a mark were called inactive. No rule for the calls is given here.

test: RSV antiviral activity via CPE protection, HEp-2 cells, primary 10 µM value included (AID 2391); conditions: RSV-induced CPE inhibition, at 10 µM, active compounds read high

SMILES	CPE inhibition [%]
Cn1ccnc1SCc1ccc(Cl)cc1Cl	1.17
CN(C)/C=C/c1onc(-c2c(Cl)cccc2Cl)c1C#N	1.69
N#Cc1c(-c2ccccc2Cl)noc1/C=C/Nc1ccc(C(=O)O)cc1	2.42
O=C(c1ccccc1Sc1c(Cl)cccc1[N+](=O)[O-])N1CCOCC1	4.6
COc1ccc(/C(C)=N/NC(=O)C2C3CCCCC32)c(OC)c1 (configuration not stated)	-0.16
CCc1ccc(OCC(=O)Nc2ccc3c(c2)OCCO3)cc1	0.88
Cc1ccc2c(c1)cc(CN(Cc1cccs1)C(=O)c1ccco1)c1nnnn12	4.88
Cc1ccc2c(c1)cc(CN(Cc1ccco1)C(=O)N1CCOCC1)c1nnnn12	-0.68
O=C(c1ccc(Cl)c(S(=O)(=O)N2CCCC2)c1)N1CCOCC1	4.9
O=c1[nH]c(CNCc2cccnc2)nc2ccccc12	1.68
CCC1C(=O)n2nc(-c3ccccc3)cc2N=C1C (configuration not stated)	0.9
Cc1cc(NC(=O)COC(=O)c2ccc(NS(=O)(=O)c3ccc(C)c(C)c3)cc2)no1	0.64
Cc1cc(NC(=O)COC(=O)c2oc3c(Cl)cccc3c2C)no1	2.63
Cc1cc(NC(=O)COc2ccc(N(C)S(=O)(=O)c3ccccc3)cc2)no1	0.18
Cc1cc(NC(=O)c2c(Cl)cccc2Cl)no1	-0.16
Cc1cc(NC(=O)COC(=O)c2cc(S(=O)(=O)N(C)c3ccccc3)ccc2Cl)no1	0.4
Cc1cccc(NS(=O)(=O)c2cc(C(=O)OCC(=O)Nc3cc(C)on3)ccc2C)c1	-0.1
O=C(CNC(=O)c1ccc(Br)o1)NNC(=O)c1cccc(Cl)c1	-2.18
O=C1N=c2ccccc2=C1c1sc(NS(=O)(=O)c2ccccc2)nc1O	4.47
CCOC(=O)N1CCC(N2CCCC(CO)(Cc3ccccc3C)C2)CC1 (configuration not stated)	0.07
CC(=O)c1cccc(NC(=O)c2csc3c2CCCCC3)c1	13.4
N#Cc1ccccc1CSc1ncccc1C(=O)O	-0.85
CCOC(=O)C1=C(NC(=S)NC(=O)c2ccccc2)c2ccccc2CC1(C)CC (configuration not stated)	43.2
CCOC(=O)C1=C(NC(=S)NC(=O)c2ccccc2)c2ccccc2CC1(C)C	7.06

SMILES	CPE inhibition [%]
CCOc1cc(/C=C2\SC(=NC)N(C)C2=O)c(Br)cc1OC(C)=O	1.71
Cc1cccc(C)c1OCc1n[nH]c(=S)o1	0.21
Cc1ccc2c(c1)COc1c3ccc(C(=O)NC(C)C)cc3nn1-2	16.2
Cc1ccc2c(c1)COc1c3ccc(C(=O)N[C@@H](CO)C(C)C)cc3nn1-2	15
CCN(CC)CCN(Cc1cc2cc3c(cc2[nH]c1=O)OCO3)C(=S)NCc1ccco1	-1.07
CCOC(=O)CN1C(=O)N[C@@H](c2cccc(F)c2)C(C(=O)OC)=C1C	9.26
CCOC(=O)CN1C(=O)N[C@@H](c2ccccc2)C(C(C)=O)=C1C	2.81
OC(CNC1CCCC1)COc1ccc(Cl)cc1 (configuration not stated)	-0.21
COc1ccc(OC)c(CN2CCC(CO)(CCOc3ccccc3)CC2)c1	-2.58
O=C(Nc1nc2c(s1)CCCC2)c1ccc(S(=O)(=O)N2CCCc3ccccc32)cc1	1.63
O=C(COc1ccccc1)Nc1nc2c(s1)CCCC2	14
O=C(Nc1nc2c(s1)CCCC2)c1cccc(S(=O)(=O)N2CCCc3ccccc32)c1	7.22
COc1ccc(OCC(=O)Nc2nc3c(s2)CCCC3)cc1	6.78
O=C(Nc1nc2c(s1)CCCC2)c1cccs1	14.3
O=C(CCCc1cccs1)Nc1nc2c(s1)CCCC2	1.81
COC(=O)c1ccc(C(C(=O)NC2CCCCC2)N(Cc2ccc(F)cc2)C(=O)Cc2cccs2)cc1 (configuration not stated)	7.57
CC(=O)OCCNC(=O)Cn1cnc2c1c(=O)n(C)c(=O)n2C	0.79
COc1ccc(C2CC(C(F)(F)F)n3nc(C(N)=O)c(Cl)c3N2)cc1OC (configuration not stated)	3.38
CC1CCN(CC(=O)Nc2ccc(S(=O)(=O)N3CCCCC3)cc2)CC1	-0.34
Cc1ccc(N2CC(C(=O)Nc3ccc(S(=O)(=O)N4CCOCC4)cc3)CC2=O)cc1 (configuration not stated)	-0.55
COc1ccc(CCNC(C)=O)cc1	3.67
CCOC(=O)C1(Cc2cccc(OC)c2)CCN(CCO)CC1	-1.67
Cc1c(C(=O)N(C)Cc2cccc(F)c2)oc2c(Cl)cccc12	18
